Among the data in the OligoGym collection are sensor-assay potency score (higher = more potent) values, retold here.
Also: reference of the scale not given here.

One assay addresses RIT1. Briefly: pooled miR-30 sensor sort-seq; sequence = guide strand. As to conditions: shRNA.
In turn, TTGAGGTCTGACTTGTTTCCCA had a sensor-assay potency score (higher = more potent) of -0.117.
Sequence TTGGTGACCTGTCTTAGCTGTT came in with a sensor-assay potency score (higher = more potent) of -0.52.
TAGCTGTTTGAGGTCTGACTTG displayed a sensor-assay potency score (higher = more potent) of -0.94.
The sequence TAAGCTGTTTAAACTCACGAAC registered a sensor-assay potency score (higher = more potent) of -0.618.
Still for that read-out and setting: to TCGGACTCGATAAATAAGCTGT belongs -0.314.
In turn, TACACCACCAGCACCCAGCATC showed a sensor-assay potency score (higher = more potent) of -0.912.
As for TTATAAGCATCTTCAATGGTGG, the sensor-assay potency score (higher = more potent) is -0.101.
Regarding TTCTTTCCTACGTATCTCCCGT, the sensor-assay potency score (higher = more potent) was -0.212.

The next assay addresses RNASE11. The description is as above. Particulars: shRNA.
In turn, TTGTGCTTTCTGATGCTTCTGC had a sensor-assay potency score (higher = more potent) of 0.534.
Still for that read-out and setting: to TTATCTTCATTGTGCTTTCTGA belongs -0.608.
Same read-out and setting: next, TTCTCTAATGAGGTAACACTAT: -1.05; TCTTTAATTATCTTCATTGTGC: -0.382.
Turning to TTCTGTACAAACTTGCAGCTGG, the sensor-assay potency score (higher = more potent) came out at 0.788.
The sequence TTTAACTAACAGGATCGGGTTC showed a sensor-assay potency score (higher = more potent) of -0.116.
For TTGGATTTTTCACTCCTCCAGT, the sensor-assay potency score (higher = more potent) was -0.449.
The sequence TTCGTCTGTAAATTCTTCTTTA displayed a sensor-assay potency score (higher = more potent) of -0.406.
TAATGAGGTAACACTATGGTAT gave a sensor-assay potency score (higher = more potent) of -0.534.
TGATGCTTCTGCAAGAACCAGG: the sensor-assay potency score (higher = more potent) was -0.377.
In turn, TTTAGTAAGACCCTAGTCCTAA had a sensor-assay potency score (higher = more potent) of -0.427.
With TATTGCATCTCTTCGTCTGTAA, the sensor-assay potency score (higher = more potent) came out at 0.018.

The next assay deals with RNF113A. The assay is described as above. Particulars: shRNA.
On to TAGATCTTGTCATCCTCCTTGC, for which the sensor-assay potency score (higher = more potent) was determined as 0.184.
The same measure, in the same setting: next, TTTACCACTGTCACGGGTCTTC: -0.541; TAGTTTAGCAATCAATTCTTTC: -0.827.
ATAGATCTTGTCATCCTCCTTG yielded a sensor-assay potency score (higher = more potent) of 0.536.
In the case of TTCGCTGCTCAAGTCGCCGTAA, the sensor-assay potency score (higher = more potent) is -0.391.
For the sequence TTCGTCGCTACTGCTGCCGCTT, the sensor-assay potency score (higher = more potent) was -0.608.
The sequence TTTTCCGGTCGAACCACAGTGC displayed a sensor-assay potency score (higher = more potent) of -0.536.
Turning to TAGCAATCAATTCTTTCGCTGG, the sensor-assay potency score (higher = more potent) was determined as 0.133.
On the same count and under the same terms, next, TACTGCTGCCGCTTTCTCCGGG: -0.242; TTAGCAATCAATTCTTTCGCTG: 0.0148; TTTTCCTCTTCCTCTTCGCTGC: -0.23.
The sequence TAGCTCGATGCTTCTCTAGTTT showed a sensor-assay potency score (higher = more potent) of -0.684.

In a further assay the target is RNF122. Described as above. As to conditions: shRNA.
As to ATATCCGTATCGCTCACTCTGT, the sensor-assay potency score (higher = more potent) was -0.868.
In the case of ATAATTGTAACTTCTTGGCATC, the sensor-assay potency score (higher = more potent) is -0.737.
TTGCTGATAAAATAGCAGCAGA returned a sensor-assay potency score (higher = more potent) of -0.908.
TATAATTGTAACTTCTTGGCAT registered a sensor-assay potency score (higher = more potent) of 0.823.
For ATCCGTATCGCTCACTCTGTGC, the sensor-assay potency score (higher = more potent) is -0.963.
TAACTTCTTGGCATCACCTTTA came in with a sensor-assay potency score (higher = more potent) of -0.252.
In turn, AAGTCTTCCAGACAGACTGCGC yielded a sensor-assay potency score (higher = more potent) of -0.854.
On to TAGAATCCCAATGTTCTGCGTG, for which the sensor-assay potency score (higher = more potent) was found to be 0.594.
